Test results taken from PubChem BioAssay (NCATS).
“And” between values parts separate entries of the source, which are not always exact repeats. Equal entries are not always repeated. Results filed as inconclusive are left out. The source made the active and inactive calls. Calls follow the shape of the dose curve; as a rule, active = well fitted curve in the direction sought with a large enough effect; inconclusive = small, poorly fitted or top-dose-only effect, or another doubt; inactive = no such curve, though single readings can be large; an effect the other way counts as inactive or inconclusive.

Columns and labels:
[1] = Viability qHTS for spleen associated tyrosine kinase inhibitor (SYKi) naive MV4-11 cells (AID 1963823); also: nearly all actives have a fitted effect of over 40% in size
How it was run: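 Seeding of 500 SYKi-naive MV4-11 cells per well onto pre-dispensed compounds preceded a 72 hr incubation at 37 C. Luminescent CellTiter-Glo signal, read after 10 min at room temperature, reflected viable cells.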

[2] = Viability qHTS for spleen associated tyrosine kinase inhibitor (SYKi) drug resistant MV4-11 cells (AID 1963824); also: nearly all actives have a fitted effect of over 35% in size
How it was run: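 CellTiter-Glo luminescence, read 10 min after reagent addition, reports viability after a 72 hr compound exposure. Cells are an MV4-11 line made resistant to SYK inhibition, seeded at 500 per well onto compound-containing plates.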

[3] = Quantitative highthroughput screen to assess conditional lethalithy of NOMO1 cells grown in RPMI1640 with dialyzed fetal bovine serum (RPMI+ds) (AID 1963877); also: nearly all actives have a fitted effect of over 30% in size;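 as to Viability: series mostly up to about 46 µM; 100% = DMSO control wells and 0% = empty wells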
How it was run: (§1)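 Each medium arm—HPLM with 10% dialyzed FBS, or RPMI1640 with 5 mM glucose and 10% untreated or dialyzed FBS—was screened against an 11-point, 3-fold compound titration for 48 h at 37 °C, with CellTiter-Glo luminescence as endpoint.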

[4] = Quantitative highthroughput screen to assess conditional lethalithy of P12 Ichikawa cells grown in RPMI1640 with dialyzed fetal bovine serum (RPMI+ds) (AID 1963880); conditions: Potency: P12-Ichikawa viability; also: nearly all actives have a fitted effect of over 35% in size;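 as to Viability: 100% = DMSO wells and 0% = empty wells on each plate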
How it was run: as §1

[5] = Quantitative highthroughput screen to assess conditional lethalithy of P12 Ichikawa cells grown in RPMI1640 with untreated serum (RPMI+s) (AID 1963881); conditions: Potency: viability; also: nearly all actives have a fitted effect of over 35% in size;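 as to Viability: series mostly up to about 46 µM; 100% = DMSO wells and 0% = empty wells without cells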
How it was run: as §1

[6] = Cellular viability qHTS for adrenocortical cancer (ACC) cell line SW-13 (AID 1963989); conditions: SW-13 ACC cells viability, CellTiter-Glo, 48 h; activity (max response): hits give low values; also: nearly all actives have a fitted effect of over 65% in size;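 as to activity (max response): cells grown in serum-free medium with ITS supplement; % is scaled to controls: 0 for no effect and ±100 for the full control effect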
How it was run: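 Viability was read as CellTiter-Glo luminescence after 48 h compound treatment (up to 46 uM final) of SW-13 cells grown serum-free; titration curves were fit with a four-parameter logistic model to give IC50 and efficacy.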

[7] = Cellular viability qHTS for adrenocortical cancer (ACC) cell line NCI-H295R (AID 1963990); also: nearly all actives have a fitted effect of over 60% in size
How it was run: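 CellTiter-Glo ATP luminescence, read 48 h after compound addition, measured viability of NCI-H295R adrenocortical cells grown serum-free with ITS. Final concentrations spanned up to 46 uM. Data normalized to DMSO and doxorubicin, fitted for IC50 and maximal response.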

[8] = Quantitative highthroughput screen to assess conditional lethalithy of P12 Ichikawa cells grown in Human Plasma-Like Medium with dialyzed fetal bovine serum (HPLM+ds) (AID 1963879); conditions: Potency: viability; also: nearly all actives have a fitted effect of over 35% in size; as to Viability: series mostly up to about 46 µM
How it was run: as §1

[9] = Quantitative highthroughput screen to assess conditional lethalithy of SEM cells grown in Human Plasma-Like Medium with dialyzed fetal bovine serum (HPLM+ds) (AID 1963882); also: nearly all actives have a fitted effect of over 35% in size; as to Viability: series mostly up to about 46 µM
How it was run: as §1

[10] = Quantitative highthroughput screen to assess conditional lethalithy of SEM cells grown in RPMI1640 with unreated serum (RPMI+s) (AID 1963883); also: nearly all actives have a fitted effect of over 35% in size;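 as to Viability: 100% = DMSO wells and 0% = empty wells without cells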
How it was run: as §1

[11] = Quantitative highthroughput screen to assess conditional lethalithy of SEM cells grown in RPMI1640 with dialyzed fetal bovine serum (RPMI+ds) (AID 1963884); also: nearly all actives have a fitted effect of over 35% in size;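 as to Viability: series mostly up to about 46 µM; 100% = DMSO control wells and 0% = empty wells without cells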
How it was run: as §1

[12] = Quantitative highthroughput screen to assess conditional lethalithy of NOMO1 cells grown in Human Plasma-Like Medium with dialyzed fetal bovine serum (HPLM+ds) (AID 1963878); also: nearly all actives have a fitted effect of over 35% in size;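 as to Viability: 100% = DMSO wells and 0% = empty wells on each plate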
How it was run: as §1
Potency is read from the fitted curve at half-maximal effect.

Nc1nc(=S)c2[nH]cnc2[nH]1
active: Potency [1] 0.934 µM | Potency [2] 1.05 µM | Potency [3] 7.43 µM | Potency [4] 14.8 µM | Potency [5] 20.9 µM | Potency [6] 3.26 µM and 2.82 µM | Potency [7] 731 nM and 1.12 µM

CC(C)C[C@@H](C(=O)N[C@H](C(=O)OC1CCCC1)c1ccccc1)[C@H](O)C(=O)NO
active: Potency [1] 0.372 µM | Potency [2] 0.0742 µM | Potency [3] 23.5 µM | Potency [8] 20.9 µM | Potency [7] 25.1 µM

NC1(Cc2ccc(Cl)cc2)CCN(c2ncnc3[nH]ccc23)CC1
active: Potency [1] 3.72 µM | Potency [2] 5.25 µM | Potency [3] 9.35 µM | Potency [9] 6.62 µM | Potency [10] 5.26 µM | Potency [11] 7.43 µM | Potency [7] 20 µM

COc1cc(CCc2cc(NC(=O)c3ccc(N4C[C@@H](C)N[C@@H](C)C4)cc3)n[nH]2)cc(OC)c1
active: Potency [1] 1.18 µM | Potency [2] 1.64 µM | Potency [3] 18.7 µM | Potency [8] 20.9 µM | Potency [9] 5.26 µM | Potency [10] 4.69 µM | Potency [6] 28.2 µM | Potency [7] 17.8 µM

C1CCC(C(CC2CCCCN2)C2CCCCC2)CC1 (stereo unspecified)
active: Potency [1] 2.95 µM | Potency [2] 2.95 µM | Potency [3] 23.5 µM | Potency [9] 14.8 µM | Potency [10] 11.8 µM | Potency [6] 7.08 µM | Potency [7] 7.08 µM

COc1cc(C(=O)NC2CCN(C)CC2)ccc1Nc1ncc2c(n1)N(C1CCCC1)CCC(=O)N2C(C)C
active: Potency [1] 5.9 µM | Potency [2] 4.17 µM | Potency [12] 14.8 µM | Potency [8] 9.35 µM | Potency [4] 16.6 µM | Potency [5] 11.8 µM | Potency [6] 25.1 µM | Potency [7] 25.1 µM

CC(C)(C)NC(=O)Nc1cccc(Nc2ncc(F)c(NC(C)(C)CO)n2)c1
inactive: Potency [12]
active: Potency [1] 1.48 µM | Potency [2] 2.31 µM | Potency [8] 8.33 µM | Potency [10] 7.43 µM | Potency [11] 6.62 µM

Cc1cccc2c1CC[C@H](CN1CCC(c3c(Cl)cccc3Cl)CC1)C[C@@H]2O
inactive: Potency [8]
active: Potency [1] 3.26 µM | Potency [2] 2.59 µM | Potency [12] 8.33 µM

COc1cc(OC2CCN(C)CC2)ccc1Nc1ncc2c(n1)n(C1CCCC1)c(=O)n2C
active: Potency [1] 1.86 µM | Potency [2] 2.95 µM | Potency [3] 18.7 µM | Potency [4] 20.9 µM | Potency [5] 23.5 µM | Potency [9] 10.5 µM | Potency [10] 11.8 µM | Potency [11] 14.8 µM | Potency [6] 25.1 µM | Potency [7] 15.8 µM

CCn1c(-c2nonc2N)nc2c(C#CC(C)(C)O)ncc(OC[C@H]3CCCNC3)c21
inactive: Potency [3]
active: Potency [1] 16.6 µM | Potency [2] 7.42 µM | Potency [9] 18.7 µM | Potency [10] 23.5 µM | Potency [11] 14.8 µM | Potency [6] 28.2 µM | Potency [7] 17.8 µM

COc1cc2c(N3CCN(C(=O)Nc4ccc(OC(C)C)cc4)CC3)ncnc2cc1OCCCN1CCCCC1
inactive: Potency [7]
active: Potency [1] 231 nM and 235 nM | Potency [2] 366 nM and 662 nM | Potency [3] 8.33 µM | Potency [4] 8.33 µM | Potency [10] 0.469 µM

CC(C)c1cc(C(=O)N2Cc3ccc(CN4CCN(C)CC4)cc3C2)c(O)cc1O
active: Potency [1] 0.0332 µM | Potency [2] 41.1 nM and 52.5 nM | Potency [3] 0.662 µM | Potency [6] 0.398 µM | Potency [7] 0.631 µM

OCCNC1CCCc2c1[nH]c1ccc(-c3ccccc3)cc21 (stereo unspecified)
active: Potency [1] 8.33 µM | Potency [2] 8.33 µM | Potency [12] 23.5 µM | Potency [8] 20.9 µM | Potency [5] 18.7 µM | Potency [10] 16.6 µM | Potency [6] 15.8 µM | Potency [7] 7.08 µM

CCN1CCN(CC(=O)Nc2ccc(-c3cccc4c(=O)cc(N5CCOCC5)oc34)c3sc4ccccc4c23)CC1
active: Potency [1] 422 nM and 407 nM | Potency [2] 422 nM and 723 nM | Potency [3] 3.72 µM | Potency [10] 1.05 µM | Potency [11] 1.32 µM | Potency [6] 9 µM | Potency [7] 7.15 µM
inactive: Potency [8]

CCCCc1oc2ccccc2c1C(=O)c1cc(I)c(OCCN(CC)CC)c(I)c1
active: Potency [1] 18.8 µM and 16.6 µM | Potency [2] 23.7 µM and 18.6 µM | Potency [3] 20.9 µM | Potency [7] 22.4 µM
inactive: Potency [8] | Potency [4] | Potency [9] | Potency [10] | Potency [11]

c1ccc2c(Oc3nc(Nc4ccc(N5CCOCC5)cc4)c4ncn(C5CCCCC5)c4n3)cccc2c1
inactive: Potency [12] | Potency [8] | Potency [5] | activity (max response) [6] -10% | Potency [7]
active: Potency [1] 1.84 µM and 2.35 µM | Potency [2] 1.84 µM and 4.17 µM

O=C(O)c1ccccc1C(=O)Nc1ccc(-c2ccccc2)cc1
inactive: Potency [1] | Potency [2] | Potency [12] | Potency [8] | Potency [4] | Potency [5] | activity (max response) [6] -5.47% | Potency [7]
